About 6,500 targets were measured; listed, in parts, are those with a hit and a random draw of the rest. About 2% of all pairs of compound and target were hits.
compound: COC(=O)C#Cc1ccccc1 [methyl 3-phenylpropiolate]; assay: log2 ratio of iodoacetamide-alkyne labeling of the cysteine site, DMSO over compound (competition); higher = stronger covalent engagement of the cysteine by the compound, active = 1 or more; details: 500 µM; treatment time 1 h; system: HEK293T cell lysate
Method in brief: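 HEK293T lysate (2 mg/mL) was treated with DMSO or electrophile (500 µM, 1 h, ambient temperature), then iodoacetamide alkyne (1 h), clicked to sCIP-TMT reagents, pooled, trypsin-digested overnight at 37 °C, streptavidin-enriched and acid-eluted. Peptides were run on Orbitrap Eclipse LC-MS/MS with FAIMS and quantified in FragPipe. The log2 competition ratio per cysteine is mean control-channel over mean compound-channel reporter intensity. Duplicate channels and three replicates were used, and cysteines quantified in only one replicate were excluded.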

Chain of UniProt Q9BRX5 (Q9BRX5 whole entry): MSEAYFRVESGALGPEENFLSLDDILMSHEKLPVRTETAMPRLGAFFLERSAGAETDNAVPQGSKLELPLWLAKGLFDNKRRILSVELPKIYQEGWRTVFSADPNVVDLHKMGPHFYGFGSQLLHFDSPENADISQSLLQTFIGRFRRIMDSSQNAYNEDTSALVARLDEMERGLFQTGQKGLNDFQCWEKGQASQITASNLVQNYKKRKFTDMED
Chain of UniProt Q5VT66 (Q5VT66 whole entry): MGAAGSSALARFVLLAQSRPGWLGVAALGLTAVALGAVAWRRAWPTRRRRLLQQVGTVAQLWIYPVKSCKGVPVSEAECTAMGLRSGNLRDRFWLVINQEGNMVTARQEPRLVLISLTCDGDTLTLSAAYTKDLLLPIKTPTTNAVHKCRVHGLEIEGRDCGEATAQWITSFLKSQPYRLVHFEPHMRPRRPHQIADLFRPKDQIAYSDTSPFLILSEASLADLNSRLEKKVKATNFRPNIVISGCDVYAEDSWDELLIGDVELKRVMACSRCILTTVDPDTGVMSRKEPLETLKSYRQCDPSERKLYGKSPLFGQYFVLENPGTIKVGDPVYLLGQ
Chain of UniProt Q6PI48 (Q6PI48 whole entry, looked up): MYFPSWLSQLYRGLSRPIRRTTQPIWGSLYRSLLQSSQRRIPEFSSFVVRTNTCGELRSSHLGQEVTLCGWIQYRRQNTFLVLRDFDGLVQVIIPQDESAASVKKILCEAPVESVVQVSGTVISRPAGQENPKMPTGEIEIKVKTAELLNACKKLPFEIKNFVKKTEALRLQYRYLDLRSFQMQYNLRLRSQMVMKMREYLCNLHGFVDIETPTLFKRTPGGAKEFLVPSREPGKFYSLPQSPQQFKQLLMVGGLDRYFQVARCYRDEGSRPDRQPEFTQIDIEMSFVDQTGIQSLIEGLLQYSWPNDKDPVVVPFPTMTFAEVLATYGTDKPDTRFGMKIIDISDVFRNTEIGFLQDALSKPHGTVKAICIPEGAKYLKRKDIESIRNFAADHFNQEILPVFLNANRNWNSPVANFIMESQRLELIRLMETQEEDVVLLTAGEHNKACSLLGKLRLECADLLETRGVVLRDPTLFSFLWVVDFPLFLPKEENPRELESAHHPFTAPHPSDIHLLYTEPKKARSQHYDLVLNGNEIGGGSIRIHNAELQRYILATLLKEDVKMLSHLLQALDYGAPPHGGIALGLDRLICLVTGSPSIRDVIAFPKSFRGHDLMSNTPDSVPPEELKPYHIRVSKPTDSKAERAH
Chain of UniProt Q99832 (Q99832 whole entry, looked up): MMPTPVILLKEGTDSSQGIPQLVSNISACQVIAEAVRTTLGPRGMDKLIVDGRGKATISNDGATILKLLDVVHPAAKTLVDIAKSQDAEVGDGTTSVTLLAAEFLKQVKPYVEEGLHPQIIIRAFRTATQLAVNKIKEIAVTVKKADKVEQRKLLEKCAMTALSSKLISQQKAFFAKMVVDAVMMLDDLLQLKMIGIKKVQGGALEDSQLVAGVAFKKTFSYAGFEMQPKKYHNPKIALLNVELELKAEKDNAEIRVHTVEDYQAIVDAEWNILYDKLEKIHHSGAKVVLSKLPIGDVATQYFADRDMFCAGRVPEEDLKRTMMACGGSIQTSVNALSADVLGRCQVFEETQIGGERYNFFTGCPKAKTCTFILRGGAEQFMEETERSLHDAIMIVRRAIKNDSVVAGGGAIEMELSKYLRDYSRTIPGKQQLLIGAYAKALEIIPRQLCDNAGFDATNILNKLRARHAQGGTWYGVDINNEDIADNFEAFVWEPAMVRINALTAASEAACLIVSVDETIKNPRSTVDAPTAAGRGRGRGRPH
Chain of UniProt Q8TD19 (Q8TD19 whole entry, looked up): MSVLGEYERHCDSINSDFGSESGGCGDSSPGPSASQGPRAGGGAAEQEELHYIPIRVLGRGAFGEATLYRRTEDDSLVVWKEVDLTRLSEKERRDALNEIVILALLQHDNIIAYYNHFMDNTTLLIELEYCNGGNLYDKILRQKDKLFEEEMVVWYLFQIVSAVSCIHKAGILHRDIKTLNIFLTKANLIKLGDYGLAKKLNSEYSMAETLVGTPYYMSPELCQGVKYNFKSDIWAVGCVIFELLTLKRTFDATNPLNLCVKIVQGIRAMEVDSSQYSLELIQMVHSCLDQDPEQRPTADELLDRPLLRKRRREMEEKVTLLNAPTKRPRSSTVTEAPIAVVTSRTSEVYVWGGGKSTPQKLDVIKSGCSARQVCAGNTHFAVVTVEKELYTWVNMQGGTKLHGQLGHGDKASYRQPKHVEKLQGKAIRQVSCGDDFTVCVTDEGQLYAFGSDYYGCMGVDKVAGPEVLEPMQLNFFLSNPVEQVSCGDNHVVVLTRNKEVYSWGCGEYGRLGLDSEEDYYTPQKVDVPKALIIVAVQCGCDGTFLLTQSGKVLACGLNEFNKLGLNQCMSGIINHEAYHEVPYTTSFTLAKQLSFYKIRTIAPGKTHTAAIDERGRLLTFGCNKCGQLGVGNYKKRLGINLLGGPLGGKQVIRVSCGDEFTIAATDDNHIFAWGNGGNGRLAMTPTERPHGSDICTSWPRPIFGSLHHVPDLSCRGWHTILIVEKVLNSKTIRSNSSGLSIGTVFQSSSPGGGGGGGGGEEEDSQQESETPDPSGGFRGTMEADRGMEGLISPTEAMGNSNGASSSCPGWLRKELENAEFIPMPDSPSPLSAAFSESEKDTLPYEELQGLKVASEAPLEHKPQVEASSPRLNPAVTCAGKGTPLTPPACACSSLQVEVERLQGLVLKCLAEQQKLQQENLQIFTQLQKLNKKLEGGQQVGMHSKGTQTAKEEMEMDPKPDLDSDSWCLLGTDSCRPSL
Chain of UniProt Q99729 (Q99729 whole entry): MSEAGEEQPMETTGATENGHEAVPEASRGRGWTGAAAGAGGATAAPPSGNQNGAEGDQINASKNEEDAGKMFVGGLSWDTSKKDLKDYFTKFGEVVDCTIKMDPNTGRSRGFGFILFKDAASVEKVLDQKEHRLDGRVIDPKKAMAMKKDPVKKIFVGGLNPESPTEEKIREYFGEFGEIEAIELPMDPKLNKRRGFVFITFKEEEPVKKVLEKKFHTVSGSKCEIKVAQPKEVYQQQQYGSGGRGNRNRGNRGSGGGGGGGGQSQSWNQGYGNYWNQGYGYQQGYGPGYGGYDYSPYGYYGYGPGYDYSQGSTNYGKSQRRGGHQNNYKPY
Chain of UniProt Q93073 (Q93073 whole entry): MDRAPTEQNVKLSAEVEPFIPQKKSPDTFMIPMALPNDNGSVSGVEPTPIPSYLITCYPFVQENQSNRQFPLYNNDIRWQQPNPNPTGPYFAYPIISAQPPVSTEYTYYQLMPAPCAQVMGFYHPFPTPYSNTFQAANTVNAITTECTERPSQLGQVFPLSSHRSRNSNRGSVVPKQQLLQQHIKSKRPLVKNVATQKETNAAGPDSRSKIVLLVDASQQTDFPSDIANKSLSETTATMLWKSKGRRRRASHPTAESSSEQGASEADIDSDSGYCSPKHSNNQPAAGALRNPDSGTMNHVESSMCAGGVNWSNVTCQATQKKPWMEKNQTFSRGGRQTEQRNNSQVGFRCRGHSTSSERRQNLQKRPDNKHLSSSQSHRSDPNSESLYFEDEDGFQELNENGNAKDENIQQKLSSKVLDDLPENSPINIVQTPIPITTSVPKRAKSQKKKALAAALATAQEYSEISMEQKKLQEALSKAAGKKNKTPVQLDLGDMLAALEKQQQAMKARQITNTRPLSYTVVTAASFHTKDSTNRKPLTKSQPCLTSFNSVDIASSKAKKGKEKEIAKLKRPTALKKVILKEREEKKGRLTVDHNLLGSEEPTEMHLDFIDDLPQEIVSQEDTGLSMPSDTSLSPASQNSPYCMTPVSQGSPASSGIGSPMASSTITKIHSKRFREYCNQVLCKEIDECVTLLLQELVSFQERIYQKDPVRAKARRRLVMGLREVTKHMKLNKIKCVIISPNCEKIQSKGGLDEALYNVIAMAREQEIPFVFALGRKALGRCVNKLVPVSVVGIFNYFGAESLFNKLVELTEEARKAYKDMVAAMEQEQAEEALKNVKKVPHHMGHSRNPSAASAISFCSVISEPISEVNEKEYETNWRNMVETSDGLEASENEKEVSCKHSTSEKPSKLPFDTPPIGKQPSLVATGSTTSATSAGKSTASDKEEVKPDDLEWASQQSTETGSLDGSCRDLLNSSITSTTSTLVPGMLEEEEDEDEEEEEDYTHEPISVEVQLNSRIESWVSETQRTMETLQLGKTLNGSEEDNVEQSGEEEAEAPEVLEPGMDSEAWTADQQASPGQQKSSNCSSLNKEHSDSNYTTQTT
Chain of UniProt Q9BRA2 (Q9BRA2 whole entry): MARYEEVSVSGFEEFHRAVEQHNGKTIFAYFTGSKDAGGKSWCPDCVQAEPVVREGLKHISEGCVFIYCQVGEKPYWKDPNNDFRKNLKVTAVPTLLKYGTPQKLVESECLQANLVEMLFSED
Chain of UniProt Q96SK2 (Q96SK2 whole entry, looked up): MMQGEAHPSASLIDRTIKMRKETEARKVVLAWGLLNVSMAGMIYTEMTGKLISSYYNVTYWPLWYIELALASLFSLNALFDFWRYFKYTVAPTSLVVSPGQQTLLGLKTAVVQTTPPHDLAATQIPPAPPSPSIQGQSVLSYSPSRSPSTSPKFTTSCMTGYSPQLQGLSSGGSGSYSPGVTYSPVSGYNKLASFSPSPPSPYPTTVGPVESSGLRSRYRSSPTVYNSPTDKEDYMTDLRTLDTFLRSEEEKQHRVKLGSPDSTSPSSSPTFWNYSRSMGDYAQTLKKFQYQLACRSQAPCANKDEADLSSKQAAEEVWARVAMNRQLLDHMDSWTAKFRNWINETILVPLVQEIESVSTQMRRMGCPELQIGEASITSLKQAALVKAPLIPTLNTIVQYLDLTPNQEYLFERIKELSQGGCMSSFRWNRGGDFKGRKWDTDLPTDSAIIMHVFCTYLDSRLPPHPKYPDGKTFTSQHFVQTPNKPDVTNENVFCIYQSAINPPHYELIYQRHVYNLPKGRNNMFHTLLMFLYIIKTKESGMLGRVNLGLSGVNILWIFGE

log2 ratio of iodoacetamide-alkyne labeling, active:
NCAPH2 C342 (UniProt Q6IBW4) 1.07
NEK9 C25 (UniProt Q8TD19) 1.21
TXNDC17 C43 (UniProt Q9BRA2) 1.34
UniProt Q8WYL5_C626 1.19
PHF3 C1616 (UniProt Q92576) 1.14
UniProt Q86YR5_C515 1.7
TRMT2A C463 (UniProt Q8IZ69) 1.1
UniProt Q8N1I0_C1723 1.34
PARG C515 (UniProt Q86W56) 1.16
AHCTF1 C521 (UniProt Q8WYP5) 1.16

log2 ratio of iodoacetamide-alkyne labeling, inactive:
WDR19 C1332 (UniProt Q8NEZ3) 0.441
MYBBP1A C968 (UniProt Q9BQG0) 0.274
DARS2 C371 (UniProt Q6PI48) 0.442
SMC5 C726 (UniProt Q8IY18) 0.249
WDFY2 C290 (UniProt Q96P53) -0.231
ZFYVE16 C895 (UniProt Q7Z3T8) 0.597
AKAP1 C102 (UniProt Q92667) 0.334
DPF1 C149 (UniProt Q92782) 0.289
CCT7 C158 (UniProt Q99832) 0.152
HNRNPAB C98 (UniProt Q99729) -0.0694
THOC2 C743 (UniProt Q8NI27) 0.442
GINS3 C188 (UniProt Q9BRX5) 0.255
SIN3A C486 (UniProt Q96ST3) -0.0562
CCDC50 C85 (UniProt Q8IVM0) 0.455
POM121 C461 (UniProt Q96HA1) 0.43
TMEM209 C301 (UniProt Q96SK2) 0.858
UniProt Q8WZA9_C373 0.706
UniProt Q92888_C892 0.0678
SECISBP2L C544 (UniProt Q93073) 0.341
UniProt Q96GD4_C234 0.62
UBR2 C1619 (UniProt Q8IWV8) 0.0476
UniProt Q8NBJ5_C412 0.133
DHX30 C461 (UniProt Q7L2E3) 0.193
PDLIM5 C449 (UniProt Q96HC4) 0.0755
MARC1 C273 (UniProt Q5VT66) 0.102

— the supplement of paper PMC11006884
